Experimental data taken from the supplement of paper PMC7411054.

Key:
Conditions in all cases: treatment time: 24 h
A549-ACTB-RAB5A [1] = assay: lowest phenotypically active concentration; higher = less potent
Summary of the method: (§1)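 Cells from fifteen gene-edited reporter lines (A549, HepG2 and WPMY1) were treated for 24 h at 0.3, 1, 3 or 9 µM and imaged live, four wells per condition. Features were normalised per well to solvent control wells. A condition deviated if ≥3 of 4 wells passed the 95th percentile of control Euclidean distances and was reproducible if its median replicate Pearson correlation beat the 95th percentile of non-replicates; phenotypic activity needed both.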

A549-GM130-SQSTM1 [2] = assay: as above
Summary of the method: as §1

A549-TUBA1B-RELA [3] = assay: as above
Summary of the method: as §1

A549-ACTB-RAB5A [4] = assay: phenotypically active (imaging signature differs from DMSO and reproducible) at any of 0.3-9 uM (binary (1 = active, 0 = inactive)); higher = active
Summary of the method: as §1

A549-CANX-COX4 = assay: as above
Summary of the method: as §1

A549-GM130-SQSTM1 [5] = assay: as above
Summary of the method: as §1

A549-TP53BP1-CLTA = assay: as above
Summary of the method: as §1

A549-TUBA1B-RELA [6] = assay: as above
Summary of the method: as §1

HepG2-ACTB-RAB5A [7] = assay: as above
Summary of the method: as §1

HepG2-CANX-COX4 = assay: as above
Summary of the method: as §1

HepG2-GM130-SQSTM1 = assay: as above
Summary of the method: as §1

HepG2-TP53BP1-CLTA = assay: as above
Summary of the method: as §1

HepG2-TUBA1B-RELA = assay: as above
Summary of the method: as §1

WPMY1-ACTB-RAB5A = assay: as above
Summary of the method: as §1

WPMY1-CANX-COX4 = assay: as above
Summary of the method: as §1

WPMY1-GM130-SQSTM1 [8] = assay: as above
Summary of the method: as §1

WPMY1-TP53BP1-CLTA = assay: as above
Summary of the method: as §1

WPMY1-TUBA1B-RELA = assay: as above
Summary of the method: as §1

HepG2-ACTB-RAB5A [9] = assay: lowest phenotypically active concentration; higher = less potent
Summary of the method: as §1

WPMY1-GM130-SQSTM1 [10] = assay: as above
Summary of the method: as §1

COCCCC/C(=N/OCCN)c1ccc(C(F)(F)F)cc1 [fluvoxamine]
active: phenotypically active (A549-ACTB-RAB5A [4]) 1 | phenotypically active (A549-GM130-SQSTM1 [5]) 1 | phenotypically active (A549-TUBA1B-RELA [6]) 1 | phenotypically active (HepG2-TP53BP1-CLTA) 1 | phenotypically active (HepG2-TUBA1B-RELA) 1 | phenotypically active (WPMY1-ACTB-RAB5A) 1
inactive: phenotypically active (A549-CANX-COX4) 0 | phenotypically active (A549-TP53BP1-CLTA) 0 | phenotypically active (HepG2-ACTB-RAB5A [7]) 0 | phenotypically active (HepG2-CANX-COX4) 0 | phenotypically active (HepG2-GM130-SQSTM1) 0 | phenotypically active (WPMY1-CANX-COX4) 0 | phenotypically active (WPMY1-GM130-SQSTM1 [8]) 0 | phenotypically active (WPMY1-TP53BP1-CLTA) 0 | phenotypically active (WPMY1-TUBA1B-RELA) 0
9 µM: lowest phenotypically active concentration (A549-ACTB-RAB5A [1]) | lowest phenotypically active concentration (A549-GM130-SQSTM1 [2]) | lowest phenotypically active concentration (A549-TUBA1B-RELA [3])

O[C@H](CNC[C@H](O)[C@@H]1CCc2cc(F)ccc2O1)[C@@H]1CCc2cc(F)ccc2O1 [nebivolol]
3 µM: lowest phenotypically active concentration (A549-ACTB-RAB5A [1]) | lowest phenotypically active concentration (A549-GM130-SQSTM1 [2]) | lowest phenotypically active concentration (A549-TUBA1B-RELA [3]) | lowest phenotypically active concentration (HepG2-ACTB-RAB5A [9])
inactive: phenotypically active (A549-CANX-COX4) 0 | phenotypically active (A549-TP53BP1-CLTA) 0 | phenotypically active (HepG2-CANX-COX4) 0 | phenotypically active (HepG2-GM130-SQSTM1) 0
9 µM: lowest phenotypically active concentration (WPMY1-GM130-SQSTM1 [10])
active: phenotypically active (A549-ACTB-RAB5A [4]) 1 | phenotypically active (A549-GM130-SQSTM1 [5]) 1 | phenotypically active (A549-TUBA1B-RELA [6]) 1 | phenotypically active (HepG2-ACTB-RAB5A [7]) 1 | phenotypically active (HepG2-TP53BP1-CLTA) 1 | phenotypically active (HepG2-TUBA1B-RELA) 1 | phenotypically active (WPMY1-ACTB-RAB5A) 1 | phenotypically active (WPMY1-CANX-COX4) 1 | phenotypically active (WPMY1-GM130-SQSTM1 [8]) 1 | phenotypically active (WPMY1-TP53BP1-CLTA) 1 | phenotypically active (WPMY1-TUBA1B-RELA) 1

Cc1c(O)cccc1C(=O)N[C@@H](CSc1ccccc1)[C@H](O)CN1C[C@H]2CCCC[C@H]2C[C@H]1C(=O)NC(C)(C)C [nelfinavir]
active: phenotypically active (A549-ACTB-RAB5A [4]) 1 | phenotypically active (A549-GM130-SQSTM1 [5]) 1 | phenotypically active (A549-TUBA1B-RELA [6]) 1 | phenotypically active (HepG2-ACTB-RAB5A [7]) 1 | phenotypically active (HepG2-CANX-COX4) 1 | phenotypically active (HepG2-GM130-SQSTM1) 1 | phenotypically active (HepG2-TUBA1B-RELA) 1 | phenotypically active (WPMY1-ACTB-RAB5A) 1 | phenotypically active (WPMY1-CANX-COX4) 1 | phenotypically active (WPMY1-GM130-SQSTM1 [8]) 1 | phenotypically active (WPMY1-TUBA1B-RELA) 1
inactive: phenotypically active (A549-CANX-COX4) 0 | phenotypically active (A549-TP53BP1-CLTA) 0 | phenotypically active (HepG2-TP53BP1-CLTA) 0 | phenotypically active (WPMY1-TP53BP1-CLTA) 0
3 µM: lowest phenotypically active concentration (WPMY1-GM130-SQSTM1 [10])
9 µM: lowest phenotypically active concentration (A549-ACTB-RAB5A [1]) | lowest phenotypically active concentration (A549-GM130-SQSTM1 [2]) | lowest phenotypically active concentration (A549-TUBA1B-RELA [3]) | lowest phenotypically active concentration (HepG2-ACTB-RAB5A [9])

NC(=O)C(c1ccccc1)(c1ccccc1)[C@@H]1CCN(CCc2ccc3c(c2)CCO3)C1 [darifenacin]
active: phenotypically active (A549-ACTB-RAB5A [4]) 1 | phenotypically active (A549-GM130-SQSTM1 [5]) 1 | phenotypically active (A549-TUBA1B-RELA [6]) 1 | phenotypically active (HepG2-ACTB-RAB5A [7]) 1 | phenotypically active (HepG2-CANX-COX4) 1 | phenotypically active (HepG2-GM130-SQSTM1) 1 | phenotypically active (HepG2-TP53BP1-CLTA) 1 | phenotypically active (WPMY1-GM130-SQSTM1 [8]) 1 | phenotypically active (WPMY1-TP53BP1-CLTA) 1
9 µM: lowest phenotypically active concentration (A549-ACTB-RAB5A [1]) | lowest phenotypically active concentration (A549-GM130-SQSTM1 [2]) | lowest phenotypically active concentration (A549-TUBA1B-RELA [3]) | lowest phenotypically active concentration (HepG2-ACTB-RAB5A [9]) | lowest phenotypically active concentration (WPMY1-GM130-SQSTM1 [10])
inactive: phenotypically active (A549-CANX-COX4) 0 | phenotypically active (A549-TP53BP1-CLTA) 0 | phenotypically active (HepG2-TUBA1B-RELA) 0 | phenotypically active (WPMY1-ACTB-RAB5A) 0 | phenotypically active (WPMY1-CANX-COX4) 0 | phenotypically active (WPMY1-TUBA1B-RELA) 0

Clc1ccc2c(c1)C(N1CCNCC1)=Nc1ccccc1O2 [amoxapine]
9 µM: lowest phenotypically active concentration (HepG2-ACTB-RAB5A [9])
inactive: phenotypically active (A549-CANX-COX4) 0 | phenotypically active (A549-TP53BP1-CLTA) 0 | phenotypically active (HepG2-CANX-COX4) 0 | phenotypically active (HepG2-TP53BP1-CLTA) 0 | phenotypically active (WPMY1-CANX-COX4) 0 | phenotypically active (WPMY1-GM130-SQSTM1 [8]) 0 | phenotypically active (WPMY1-TP53BP1-CLTA) 0
3 µM: lowest phenotypically active concentration (A549-ACTB-RAB5A [1]) | lowest phenotypically active concentration (A549-GM130-SQSTM1 [2]) | lowest phenotypically active concentration (A549-TUBA1B-RELA [3])
active: phenotypically active (A549-ACTB-RAB5A [4]) 1 | phenotypically active (A549-GM130-SQSTM1 [5]) 1 | phenotypically active (A549-TUBA1B-RELA [6]) 1 | phenotypically active (HepG2-ACTB-RAB5A [7]) 1 | phenotypically active (HepG2-GM130-SQSTM1) 1 | phenotypically active (HepG2-TUBA1B-RELA) 1 | phenotypically active (WPMY1-ACTB-RAB5A) 1 | phenotypically active (WPMY1-TUBA1B-RELA) 1
